Results published in the supplement of paper PMC12819154, “High-throughput peptide-centric local stability assay extends protein–ligand identification to membrane proteins, tissues and bacteria” (Nature Structural & Molecular Biology, 2025).

The compounds below were run against T1, UniProt P0AES0 (assay: log2 fold change of tryptic peptide abundance, ligand vs vehicle (limited proteolysis) (log2 ratio); higher = more trypsin-susceptible (destabilized)). Conditions: peptide sequence: TGYAVKPIAGR; peptide start residue: 528; ligand concentration: 5 mM; sample: E. coli desalted lysate; replicate design: treated before aliquoting.
T1 sequence (whole entry): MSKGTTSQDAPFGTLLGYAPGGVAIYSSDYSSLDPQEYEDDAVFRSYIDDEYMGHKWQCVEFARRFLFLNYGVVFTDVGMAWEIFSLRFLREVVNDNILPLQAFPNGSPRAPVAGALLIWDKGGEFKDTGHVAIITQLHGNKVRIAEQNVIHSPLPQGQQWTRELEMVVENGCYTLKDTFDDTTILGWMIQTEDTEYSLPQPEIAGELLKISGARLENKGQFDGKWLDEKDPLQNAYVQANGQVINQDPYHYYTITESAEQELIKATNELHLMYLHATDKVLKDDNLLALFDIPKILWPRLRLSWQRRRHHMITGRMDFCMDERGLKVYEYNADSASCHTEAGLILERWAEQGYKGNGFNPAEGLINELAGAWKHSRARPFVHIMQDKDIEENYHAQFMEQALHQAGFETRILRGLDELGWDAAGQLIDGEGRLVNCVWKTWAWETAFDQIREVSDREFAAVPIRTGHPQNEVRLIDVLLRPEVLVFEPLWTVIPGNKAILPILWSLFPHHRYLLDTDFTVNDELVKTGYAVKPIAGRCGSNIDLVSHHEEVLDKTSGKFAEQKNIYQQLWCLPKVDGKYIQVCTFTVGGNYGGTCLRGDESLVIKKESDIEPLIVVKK
Protocol: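 HT-PELSA: desalted E. coli K-12 BW25113 lysate (with 12 mM MgCl2) incubated with 5 mM ATP (pH 7) or water for 30 min at 25 C, then a 4 min trypsin pulse at 22 C. Peptides were quantified by DIA-MS (4 replicates). Value is the peptide log2 fold change (treated/control); negative = stabilized. Scale: negative = ligand-stabilized region.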
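Note: lysate desalted by size exclusion to strip endogenous ATP, peptide intensities built from DIA-NN precursor signals, and peptides missing any value discarded before comparison.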

| SMILES | log2 fold change |
| --- | --- |
| Nc1ncnc2c1ncn2[C@@H]1O[C@H](COP(=O)(O)OP(=O)(O)OP(=O)(O)O)[C@@H](O)[C@H]1O [adenosine 5'-triphosphate] | -1.49 |
